These results are taken from PubChem BioAssay (Tox21).

Test [1] can be described thus: qHTS assay to identify small molecule phospholipidosis (PLD) inducers (AID 1259344; active means well fitted curve in the direction sought with a large enough effect; an effect the other way counts as inactive or inconclusive). The note with it: HepG2 phospholipidosis, LipidTOX Red imaging, 24 h; series mostly up to 38.3 µM. A digest of the protocol:
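After 4 h attachment on collagen I, HepG2 cells were dosed with compound alongside LipidTOX Red, kept 24 h at 37 C, fixed, and imaged for lamellar phospholipid pits.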
(In general: In qHTS, concentration-response curves come from the screen itself.)

Test [2] in a line: qHTS assay to identify small molecule HDAC inhibitors (AID 1259364). Further: potency means the concentration at half of the fitted maximal effect.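 Further: wild-type HCT-116 cells with endogenous class I/II HDAC activity; nearly all actives have a fitted effect of over 45% in size.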 Particulars: HCT-116 HDAC-Glo I/II luminescence, 2 h; series mostly up to 92.4 µM. The method in brief:
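HCT-116 wt cells, 1,500/well, overnight attach. Compounds (DMSO) 2 h, 37 °C. HDAC-Glo I/II, 30 min RT. Luminescence.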

The nature of test [3]: qHTS assay to identify small molecule HDAC inhibitors - cell viability counter screen (AID 1259365). Further: nearly all actives have a fitted effect of over 50% in size. The note with it: HCT-116 viability, CellTiter-Glo ATP luminescence, 2 h; series mostly up to 92.4 µM. A digest of the protocol: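 To flag cytotoxic hits, 1,500 wild-type HCT-116 cells per well, plated the day before, receive test compounds for 2hr at 37 C before CellTiter-Glo reagent and a luminescence read.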

Test [4] in a line: qHTS assay to identify small molecule agonists of the sonic hedgehog signaling (Shh) pathway - cell viability counter screen (AID 1259366). Further: nearly all actives have a fitted effect of over 50% in size. Particulars: NIH/3T3 Gli1-Luc viability, CellTiter-Fluor, 24 h; series mostly up to 92.4 µM. A digest of the protocol: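 Fluorescence from CellTiter-Fluor reports live cells in this counter screen. NIH/3T3-derived Gli1-Luc reporter cells receive test compounds for 24hr at 37C; reagent goes in at 23hr.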

Test [5] is described as follows: qHTS assay to identify small molecule antagonists of the sonic hedgehog signaling (Shh) pathway - cell viability counter screen (AID 1259367). Further: nearly all actives have a fitted effect of over 55% in size. Further: potency means the concentration at half of the fitted maximal effect. Particulars: NIH/3T3 Gli1-Luc viability, CellTiter-Fluor, 24 h; series mostly up to 92.4 µM. The method in brief:
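Conditioned medium drove Shh signaling in 3T3 Gli1-Luc cells exposed to compounds at 37C and 5% CO2. Viability was determined from CellTiter-Fluor fluorescence, with reagent incubated 1 hr after 23 hr of treatment.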

Test [6] can be described thus: qHTS assay to identify small molecule agonists of the sonic hedgehog signaling (Shh) pathway (AID 1259368; calls by dose curve;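 further: NIH/3T3-derived 3T3Gli1-Luc cells carrying a stable Gli1-driven firefly luciferase reporter; nearly all actives have a fitted effect of over 15% in size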). Particulars: NIH/3T3 Gli1-Luc reporter, luciferase, 24 h, stronger effect = higher value; series mostly up to 92.4 µM. A digest of the protocol: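 Following a 24 hr incubation with DMSO-dissolved compounds at 37 C, 5% CO2, Gli1-Luc NIH/3T3-derived cells received luciferase reagent for 30 min at room temperature prior to luminescence measurement.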

Test [7] can be described thus: qHTS assay to identify small molecule agonists of the androgen receptor (AR) signaling pathway in the presence of an antagonist - cell viability counter screen (AID 1259379). Further: nearly all actives have a fitted effect of over 25% in size. Further: potency means the concentration at half of the fitted maximal effect. The note with it: MDA-kb2 viability, CellTiter-Fluor, 16 h; series mostly up to 92.4 µM. The method in brief: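 Each compound was tested at 15 concentrations on MDA-kb2 cells in the presence of 3.0uM nilutamide. Viability was measured by CellTiter-Fluor fluorescence after a 16 hr incubation at 37C in a CO2-free atmosphere.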

The nature of test [8]: qHTS assay to identify small molecule agonists of the estrogen receptor beta (ER-beta) signaling pathway - cell viability counter screen (AID 1259380). Further: nearly all actives have a fitted effect of over 30% in size. Particulars: ER-beta-bla HEK293T viability, CellTiter-Glo luminescence, 16 h; series mostly up to 92.4 µM. The method in brief: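 Compounds dissolved in DMSO were pin-transferred onto ER-beta-UAS-bla HEK293T cells that had settled 6 hr, and exposure ran 16 hr at 37C. Following the reporter read, CellTiter-Glo luminescence after 30 min at room temperature indicated cytotoxicity.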

Test [9] can be described thus: qHTS assay to identify small molecule antagonists of the estrogen receptor beta (ER-beta) signaling pathway - cell viability counter screen (AID 1259382). Further: nearly all actives have a fitted effect of over 55% in size. The note with it: ER-beta-UAS-bla HEK293T viability, CellTiter-Glo luminescence, 16 h; series mostly up to 92.4 µM. A digest of the protocol:
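CellTiter-Glo ATP luminescence measured after the LiveBLAzer read in the same wells; ER-beta-UAS-bla HEK293T cells, 16 hr compound treatment with 1nM 17-beta-estradiol agonist at 37C, 5% CO2.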

Test [10] in a line: qHTS assay to identify small molecule agonists of the estrogen receptor alpha (ER-alpha) signaling pathway in the presence of an antagonist - cell viability counter screen (AID 1259386).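 Further: cells exposed to compounds for 22 h at 37 °C before the viability read; nearly all actives have a fitted effect of over 30% in size.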 The note with it: VM7Luc4E2 viability, CellTiter-Fluor fluorescence, 22 h; series mostly up to 92.4 µM. The method in brief:
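Using estrogen-depleted VM7Luc4E2 cells, the 15-concentration compound series was applied together with 10.0nM ICI-182,780 and incubated 22hr at 37C/5% CO2. Cell viability was then scored by CellTiter-Fluor.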

In test [11] the target is Progesterone receptor (Homo sapiens) (UniProt P06401). In words: qHTS assay to identify small molecule agonists of the progesterone receptor (PR) signaling pathway (AID 1346784; calls by dose curve; further: nearly all actives have a fitted effect of over 30% in size; further: potency means the concentration at half of the fitted maximal effect). Particulars: PR-UAS-bla HEK293T, beta-lactamase FRET ratio, 16 h; series mostly up to 92.4 µM. The method in brief:
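Seed PR-UAS-bla HEK 293T cells (2% charcoal-stripped FBS), incubate 6 hr at 37C; add compounds in DMSO, 16 hr at 37C; add LiveBLAzer B/G substrate, 2 hr RT; read fluorescence intensity.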

A short description of test [12]: qHTS assay to identify small molecule antagonists of the sonic hedgehog signaling (Shh) pathway (AID 1259369; calls by dose curve; further: nearly all actives have a fitted effect of over 45% in size; further: potency means the concentration at half of the fitted maximal effect). Particulars: NIH/3T3 Gli1-Luc reporter, Shh antagonist, luminescence 24 h; series mostly up to 92.4 µM. The method in brief:
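Read-out is luminescence from a firefly luciferase gene controlled by the Gli1 response element, in 3T3Gli1-Luc cells pre-incubated 4hr then exposed to compounds and conditioned medium for 24hr.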

For test [13], the target named is Estrogen receptor beta (Homo sapiens) (UniProt Q92731). In words: qHTS assay to identify small molecule agonists of the estrogen receptor beta (ER-beta) signaling pathway (AID 1259377; active means well fitted activation curve with a large enough effect in the signal ratio in the repeat runs, not every such curve was filed as active; the % refers to the signal ratio). Particulars: ER-beta-UAS-bla HEK293T, beta-lactamase FRET ratio, 16 h; series mostly up to 92.4 µM. The method in brief: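 Screening used GripTite ER-beta-UAS-bla cells held in 2% charcoal-stripped FBS medium. After overnight (16 hr) compound incubation at 37C, beta-lactamase activity was detected with a FRET substrate by fluorescence.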

Test [14] is described as follows: qHTS assay to identify small molecule agonists or antagonists of the thyroid stimulating hormone receptor (TSHR) signaling pathway - wild type cell line counter screen (AID 1259384; calls by dose curve). The note with it: HEK293 wild type, cAMP HTRF counter-screen, stronger effect = higher value; series mostly up to 92.4 µM. A digest of the protocol: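 Wild-type HEK293 cells were plated 18 h at 37 C/5% CO2, pin-dosed with compound plus Ro20-1724 medium, held 30 min at room temperature, then given cAMP-d2 and anti-cAMP-cryptate; fluorescence was read after 1 h. Fifteen concentrations, triplicate.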

The target in test [15] is Thyrotropin receptor (Homo sapiens) (UniProt P16473). The test can be described thus: qHTS assay to identify small molecule antagonists of the thyroid stimulating hormone receptor (TSHR) signaling pathway (AID 1259385; calls by dose curve; further: nearly all actives have a fitted effect of over 20% in size). Particulars: TSHR-HEK293 cAMP HTRF, TSH-stimulated antagonist mode; series mostly up to 92.4 µM. The method in brief: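 TSHR-HEK293 cells were plated and held 18 h at 37C/5% CO2, then given compound plus Ro20-1724 and stimulated with TSH at 1.5 ng/mL final. After 30 min at room temperature, cAMP was detected with cAMP-d2/anti-cAMP-cryptate (1 h) by fluorescence.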

The target of test [16] is Progesterone receptor (Homo sapiens) (UniProt P06401). The test can be described thus: qHTS assay to identify small molecule antagonists of the progesterone receptor (PR) signaling pathway (AID 1346795; active means well fitted inhibition curve with a large enough effect in the signal ratio in the repeat runs, not every such curve was filed as active; the % refers to the signal ratio; further: potency means the concentration at half of the fitted maximal effect). The note with it: PR-UAS-bla HEK293T, beta-lactamase FRET ratio, 16 h; series mostly up to 92.4 µM. A digest of the protocol: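 Screening used a GripTite HEK293T line with PR-responsive UAS-beta-lactamase. Cells were challenged with compound in the presence of 1 nM R5020 final for 16 hr at 37C; B/G FRET substrate, 2 hr room temperature, fluorescence.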

Test [17] has as its target Estrogen receptor beta (Homo sapiens) (UniProt Q92731). The test can be described thus: qHTS assay to identify small molecule antagonists of the estrogen receptor beta (ER-beta) signaling pathway (AID 1259378; active means well fitted inhibition curve with a large enough effect in the signal ratio in the repeat runs, not every such curve was filed as active; the % refers to the signal ratio). Particulars: ER-beta-UAS-bla HEK293T, beta-lactamase FRET ratio, 16 h; series mostly up to 92.4 µM. A digest of the protocol:
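ER-beta-UAS-bla HEK293T (GripTite) cells in 2% charcoal-stripped FBS medium were preincubated 6 hr at 37C, dosed with compound, then stimulated with 1 nM E2 (final) for 16 hr; beta-lactamase reporter read by B/G FRET fluorescence after 2 hr substrate loading.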

Test [18] addresses Estrogen receptor (Homo sapiens) (UniProt P03372). In words: qHTS assay to identify small molecule agonists of the estrogen receptor alpha (ER-alpha) signaling pathway in the presence of an antagonist (AID 1259383; calls by dose curve; further: top concentration of the series differs between compounds; nearly all actives have a fitted effect of over 15% in size). Particulars: VM7Luc4E2 cells, ERE-luciferase, +ICI-182,780, 22 h; series mostly up to 92.4 µM. The method in brief: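 Luminescent ERE-luciferase reporter, VM7Luc4E2 cells (endogenous ER-alpha); 10.0nM ICI-182,780 final; 15-point compound titration; 22hr at 37C; ONE-Glo, 30min RT.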

Test [19] has as its target Androgen receptor (Homo sapiens) (UniProt P10275). In words: qHTS assay to identify small molecule agonists of the androgen receptor (AR) signaling pathway in the presence of an antagonist (AID 1259381; calls by dose curve; further: nearly all actives have a fitted effect of over 15% in size). The note with it: MDA-kb2 MMTV-luciferase, AR agonist + nilutamide, 16 h; series mostly up to 92.4 µM. A digest of the protocol:
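Plated MDA-kb2 cells (3,000/well) were pre-incubated 5hr, given nilutamide (3.0uM final) or buffer, then dosed with compounds in DMSO at 15 concentrations. Luciferase activity was quantified by luminescence after 16hr at 37C.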

Several values for one entry are separate records, joined by “and”; a condition that tells them apart may be missing. Equal values may be shown once. Results filed as inconclusive are left out. Some structures have more than one record in an assay (separate samples or runs), and their calls can disagree. Activity calls are given as the source filed them. Unless noted, the call rests on the fitted dose curve; in most records, active means well fitted curve in the direction sought with a large enough effect in the repeat runs; inconclusive means weak or mixed curves; inactive means no such curve, though single readings can be large; an effect the other way counts as inactive or inconclusive.

Estrogen receptor beta (Homo sapiens), sequence (Q92731 whole entry, looked up): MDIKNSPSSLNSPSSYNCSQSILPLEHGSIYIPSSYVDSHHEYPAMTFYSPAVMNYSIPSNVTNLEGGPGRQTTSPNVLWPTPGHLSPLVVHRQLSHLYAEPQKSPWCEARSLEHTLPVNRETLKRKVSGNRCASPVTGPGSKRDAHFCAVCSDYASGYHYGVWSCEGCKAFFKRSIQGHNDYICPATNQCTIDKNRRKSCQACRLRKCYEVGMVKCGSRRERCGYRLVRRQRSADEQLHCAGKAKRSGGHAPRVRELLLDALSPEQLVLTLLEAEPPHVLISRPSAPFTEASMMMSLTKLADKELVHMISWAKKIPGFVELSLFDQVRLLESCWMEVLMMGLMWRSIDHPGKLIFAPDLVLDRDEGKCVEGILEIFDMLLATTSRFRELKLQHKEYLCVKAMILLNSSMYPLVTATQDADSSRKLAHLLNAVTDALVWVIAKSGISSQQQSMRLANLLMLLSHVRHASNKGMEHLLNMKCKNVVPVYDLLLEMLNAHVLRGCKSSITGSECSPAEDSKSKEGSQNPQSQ
Progesterone receptor (Homo sapiens), sequence (P06401 whole entry, looked up): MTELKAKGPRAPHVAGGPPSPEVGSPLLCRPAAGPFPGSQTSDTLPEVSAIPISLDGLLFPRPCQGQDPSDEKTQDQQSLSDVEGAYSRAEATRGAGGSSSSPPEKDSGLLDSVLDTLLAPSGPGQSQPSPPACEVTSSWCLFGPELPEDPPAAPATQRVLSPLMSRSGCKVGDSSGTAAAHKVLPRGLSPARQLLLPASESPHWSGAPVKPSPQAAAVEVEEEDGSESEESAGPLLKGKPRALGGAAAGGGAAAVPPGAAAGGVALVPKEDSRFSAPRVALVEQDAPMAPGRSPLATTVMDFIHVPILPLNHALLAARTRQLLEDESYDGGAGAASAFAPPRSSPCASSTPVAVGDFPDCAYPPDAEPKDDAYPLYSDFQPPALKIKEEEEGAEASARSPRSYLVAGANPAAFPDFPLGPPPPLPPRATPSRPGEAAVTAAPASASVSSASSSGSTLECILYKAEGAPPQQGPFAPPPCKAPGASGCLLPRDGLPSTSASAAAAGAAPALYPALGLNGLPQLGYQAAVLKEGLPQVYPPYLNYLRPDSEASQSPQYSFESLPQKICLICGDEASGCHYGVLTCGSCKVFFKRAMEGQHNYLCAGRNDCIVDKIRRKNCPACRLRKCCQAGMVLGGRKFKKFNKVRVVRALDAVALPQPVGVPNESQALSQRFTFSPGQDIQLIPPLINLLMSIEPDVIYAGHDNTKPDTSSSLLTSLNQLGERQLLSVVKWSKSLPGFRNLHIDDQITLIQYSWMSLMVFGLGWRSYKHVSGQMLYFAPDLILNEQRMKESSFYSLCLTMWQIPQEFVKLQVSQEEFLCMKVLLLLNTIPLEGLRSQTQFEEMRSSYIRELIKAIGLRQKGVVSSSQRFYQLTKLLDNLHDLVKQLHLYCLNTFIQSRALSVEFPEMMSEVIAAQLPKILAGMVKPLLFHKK
Thyrotropin receptor (Homo sapiens), sequence (P16473 whole entry, looked up): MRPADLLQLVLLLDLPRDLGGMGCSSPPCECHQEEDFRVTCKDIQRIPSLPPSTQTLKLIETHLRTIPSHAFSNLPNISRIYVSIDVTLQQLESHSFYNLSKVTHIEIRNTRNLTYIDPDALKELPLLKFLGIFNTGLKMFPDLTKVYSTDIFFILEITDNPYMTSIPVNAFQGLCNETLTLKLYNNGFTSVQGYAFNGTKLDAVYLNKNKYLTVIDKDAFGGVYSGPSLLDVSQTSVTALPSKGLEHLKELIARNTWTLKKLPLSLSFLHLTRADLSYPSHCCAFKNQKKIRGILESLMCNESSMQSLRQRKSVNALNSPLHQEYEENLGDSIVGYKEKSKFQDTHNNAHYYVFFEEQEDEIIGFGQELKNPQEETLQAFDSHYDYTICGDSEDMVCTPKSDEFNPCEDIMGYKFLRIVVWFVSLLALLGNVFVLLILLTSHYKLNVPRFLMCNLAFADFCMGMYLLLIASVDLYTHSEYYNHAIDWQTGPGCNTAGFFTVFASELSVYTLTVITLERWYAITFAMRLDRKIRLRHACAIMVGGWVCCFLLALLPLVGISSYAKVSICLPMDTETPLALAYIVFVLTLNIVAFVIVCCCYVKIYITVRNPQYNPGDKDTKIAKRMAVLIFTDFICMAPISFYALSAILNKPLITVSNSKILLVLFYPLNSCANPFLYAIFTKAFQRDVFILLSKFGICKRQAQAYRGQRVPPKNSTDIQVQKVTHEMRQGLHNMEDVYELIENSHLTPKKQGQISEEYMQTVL
Androgen receptor (Homo sapiens), sequence (P10275 whole entry, looked up): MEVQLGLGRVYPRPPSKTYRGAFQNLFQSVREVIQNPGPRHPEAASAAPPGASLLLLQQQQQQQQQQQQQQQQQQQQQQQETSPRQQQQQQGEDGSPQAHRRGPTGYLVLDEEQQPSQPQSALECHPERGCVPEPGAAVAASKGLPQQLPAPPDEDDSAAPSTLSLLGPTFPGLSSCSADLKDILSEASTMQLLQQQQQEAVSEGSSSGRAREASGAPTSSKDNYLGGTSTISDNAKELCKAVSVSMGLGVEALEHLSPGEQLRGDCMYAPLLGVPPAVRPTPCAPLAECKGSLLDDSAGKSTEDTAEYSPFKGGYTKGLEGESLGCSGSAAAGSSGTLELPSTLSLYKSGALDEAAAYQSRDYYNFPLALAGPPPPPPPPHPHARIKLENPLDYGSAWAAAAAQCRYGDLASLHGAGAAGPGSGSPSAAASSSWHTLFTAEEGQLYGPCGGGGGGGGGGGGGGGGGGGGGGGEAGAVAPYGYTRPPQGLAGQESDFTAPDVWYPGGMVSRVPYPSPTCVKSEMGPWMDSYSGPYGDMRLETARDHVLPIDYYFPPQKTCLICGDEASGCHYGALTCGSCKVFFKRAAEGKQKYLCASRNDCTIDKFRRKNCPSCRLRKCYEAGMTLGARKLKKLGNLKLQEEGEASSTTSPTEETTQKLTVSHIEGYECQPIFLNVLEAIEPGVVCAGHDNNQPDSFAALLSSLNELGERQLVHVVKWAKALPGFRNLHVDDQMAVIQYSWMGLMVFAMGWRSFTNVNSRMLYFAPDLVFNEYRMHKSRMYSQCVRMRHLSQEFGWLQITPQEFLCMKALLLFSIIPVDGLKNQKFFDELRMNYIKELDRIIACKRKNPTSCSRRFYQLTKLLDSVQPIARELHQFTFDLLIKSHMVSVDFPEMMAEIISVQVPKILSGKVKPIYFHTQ
Estrogen receptor (Homo sapiens), sequence (P03372 whole entry, looked up): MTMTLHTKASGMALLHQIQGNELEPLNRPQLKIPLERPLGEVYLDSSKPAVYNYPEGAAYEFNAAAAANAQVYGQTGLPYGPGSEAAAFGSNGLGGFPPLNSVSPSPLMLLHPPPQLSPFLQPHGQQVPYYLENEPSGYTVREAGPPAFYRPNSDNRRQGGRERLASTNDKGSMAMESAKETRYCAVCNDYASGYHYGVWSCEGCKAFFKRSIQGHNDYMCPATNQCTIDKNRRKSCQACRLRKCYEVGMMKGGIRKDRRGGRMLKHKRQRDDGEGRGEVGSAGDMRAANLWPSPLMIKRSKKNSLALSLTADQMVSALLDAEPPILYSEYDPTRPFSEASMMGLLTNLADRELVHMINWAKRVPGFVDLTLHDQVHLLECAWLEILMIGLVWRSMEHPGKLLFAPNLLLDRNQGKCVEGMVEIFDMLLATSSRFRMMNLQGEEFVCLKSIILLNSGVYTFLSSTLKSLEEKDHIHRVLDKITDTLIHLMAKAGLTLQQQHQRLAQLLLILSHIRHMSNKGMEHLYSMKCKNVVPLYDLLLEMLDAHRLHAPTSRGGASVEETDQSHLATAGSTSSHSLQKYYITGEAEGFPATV

Take `CCCSc1ccc2nc(NC(=O)OC)[nH]c2c1`: the compound was classed as inactive in test [1], in test [3] and in test [6]. The Potency was 6.11 µM (active) and 10.6 µM (active) in test [2]; 2.17 µM (active) in [5]. In addition, the Potency result in [4], in test [7], in test [8], in [9], in test [10] and in [11] was “inactive” throughout.
Turning to `Oc1cccc2ccccc12`, the Potency result in test [2], in [4], in test [5], in test [13], in [7] and in [8] was “inactive” throughout. Also, the Potency entry in test [9], in [15], in [10] and in test [11] was “inactive” each time. Also, the compound was called inactive in test [3], in test [6] and in [14]. In addition, in test [12], the Potency was 6.28 µM (active) and 15.4 µM (active).
As for `Cc1cccnc1`, the Potency entry in test [2], in test [4], in [5], in test [12], in test [13] and in test [7] was “inactive” throughout. The Potency result in [8], in test [9], in test [15], in [10], in test [11] and in test [16] was “inactive” each time. Also, the compound was called inactive in [3], in [6] and in test [14].
As for `C[C@H]1C[C@H]2[C@@H]3CCC4=CC(=O)C=C[C@]4(C)[C@@]3(F)[C@@H](O)C[C@]2(C)[C@@]1(O)C(=O)CO`, the call in test [1], in [3] and in [6] was inactive. Also, the Potency result in test [2], in test [4], in test [12], in test [7], in [8] and in test [9] was “inactive” each time. For the same compound, the Potency entry in test [10] was “inactive”. Also, the Potency in [11] was 11.9 µM (active).
Turning to `Cc1cccc(O)c1`, the Potency result in test [2], in test [4], in test [5], in [12], in [13] and in [17] was “inactive” each time. In addition, the Potency entry in test [7], in test [8], in [9], in [18], in test [10] and in [11] was “inactive” each time. Also, the Potency result in test [16] is “inactive”. Further, the compound was called inactive in test [3] and in test [6].
Turning to `O=C1CCC(N2C(=O)c3ccccc3C2=O)C(=O)N1` (configuration not stated), the outcome in test [1], in [3], in test [6] and in [14] was inactive. Further, the Potency result in test [2], in test [4], in test [12], in [13], in [7] and in test [8] was “inactive” throughout. For the same compound, the Potency result in [9], in test [15], in test [10], in test [11] and in [16] was “inactive” each time.
With `CC1CCC(C(C)C)C(O)C1` (configuration not stated), the Potency result in test [2], in [4], in test [5], in test [12], in test [13] and in [17] was “inactive” in each case. Besides, the Potency entry in [7], in test [8], in [19], in test [9], in test [10] and in test [11] was “inactive” throughout. For the same compound, the result in [3], in test [6] and in test [14] was inactive.
As to `CN(C)CCC(c1ccccc1)c1ccccn1` (configuration not stated), the outcome in test [1], in test [3], in test [6] and in [14] was inactive. In addition, the Potency entry in test [2], in test [4], in test [12], in [13], in test [17] and in test [7] was “inactive” each time. The Potency result in [8], in test [9], in test [15], in test [10], in test [11] and in test [16] was “inactive” in each case.
Take `COCCCOc1ccnc(CS(=O)c2nc3ccccc3[nH]2)c1C` (configuration not stated): the compound was classed as inactive in [1], in [3], in [6] and in [14]. Also, the Potency in test [2] was 30.5 µM (active) and inactive; in test [7] it was 48.4 µM (active) and inactive; in test [16], 60.9 µM (active) and inactive. The Potency entry in test [4], in test [5], in test [12], in [13], in test [8] and in test [9] was “inactive” each time. Further, the Potency entry in test [10] and in test [11] was “inactive” in each case.
